Many of the other results were omitted from the sample, so hits are more common in it than they were.
ARNT-TACC3 inh – disruptors of ARNT/TACC3 protein interaction, primary screen, biochemical, AlphaScreen, single concentration; Transforming acidic coiled-coil-containing protein 3 (Homo sapiens), Q9Y6A5; AlphaScreen His-ARNT PAS-B/GST-TACC3 binding, luminescence; TACC3 fragment carries E629A point mutation; inhibition, % at 9.99 µM; 0.66% of 390,000 active; AID 623870, 2012;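 active = mean inhibition of replicates at least 50% and at least half of replicates each reaching 50%; inconclusive = half or more replicates reach 50% but mean below 50%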;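 note: 0% = complete ARNT plus TACC3 wells and 100% = ARNT alone without TACC3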
PglD DTNB – C. jejuni PglD acetyltransferase inhibitors, primary screen, biochemical, DTNB colorimetric, single point | inhibition, % at 12.5 µM | AID 602405, 2012 | purified PglD enzyme, DTNB colorimetric CoA detection | UDP-N-acetylbacillosamine N-acetyltransferase PglD (Campylobacter jejuni) | 0.098% of 360,000 active; in the data active = inhibition above about 16%, passing the limit was not always enough; inconclusive = no clear call, values can overlap the other calls
ERp5 inh – inhibitors of ERp5-driven insulin aggregation, primary screen, biochemical, turbidity, absorbance 650 nm, single point. inhibition, % at 9.99 µM. 0.05% of 350,000 active. AID 651711, 2012. 90 min. Protein disulfide-isomerase A6 (Homo sapiens), Q15084;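 active = mean replicate inhibition above about 25%, with every replicate also reaching it, limit read from the data, passing the limit was not always enough; inconclusive = only one of those two criteria met; inactive = neither criterion met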
ALR inh – inhibitors of human ALR sulfhydryl oxidase, primary screen, biochemical, H2O2 detection, HRP-luminol luminescence, single point. FAD-linked sulfhydryl oxidase ALR (Homo sapiens), P55789. purified ALR, DTT oxidation. inhibition, % (test concentration not listed). 3.8% of 290,000 active. AID 485317, 2010;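 active = mean replicate inhibition above about 79%, with every replicate also reaching it, limit read from the data; inconclusive = only one of the two criteria met; inactive = mean below limit and not every replicate reaching it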
PDI inh – inhibitors of human PDI, primary screen, biochemical, turbidity, single point, plate reader | AID 588391, 2011 | 0.052% of 350,000 active | inhibition, % at 10 µM | Protein disulfide-isomerase (Homo sapiens), P07237 | PDI insulin aggregation turbidity, A650, 90 min;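 active = mean inhibition across replicates of 30% or more, whatever share of single replicates reach that level; inconclusive = mean inhibition below 30% while every single replicate reaches 30%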
Target sequence (P07237 whole entry, looked up): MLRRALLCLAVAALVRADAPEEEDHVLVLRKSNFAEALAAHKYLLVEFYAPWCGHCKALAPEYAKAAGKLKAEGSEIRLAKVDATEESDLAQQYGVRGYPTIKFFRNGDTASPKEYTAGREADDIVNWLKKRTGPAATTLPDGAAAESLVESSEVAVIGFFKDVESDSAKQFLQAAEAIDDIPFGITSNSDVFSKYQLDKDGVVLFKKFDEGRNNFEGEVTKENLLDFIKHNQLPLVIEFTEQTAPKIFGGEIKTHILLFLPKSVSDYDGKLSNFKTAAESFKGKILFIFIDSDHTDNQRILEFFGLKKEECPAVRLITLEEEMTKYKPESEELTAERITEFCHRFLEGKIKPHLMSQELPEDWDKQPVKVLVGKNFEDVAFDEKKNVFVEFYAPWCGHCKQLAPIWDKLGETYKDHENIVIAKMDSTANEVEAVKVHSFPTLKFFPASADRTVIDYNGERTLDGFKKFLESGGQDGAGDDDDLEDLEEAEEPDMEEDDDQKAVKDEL
CendR NRP1 mod – modulators of CendR peptide binding to NRP-1, primary screen, biochemical, fluorescence polarization, uHTS; Neuropilin-1 (Homo sapiens), O14786; FAM-RPARPAR peptide binding to NRP-1; inhibition, % at 25 µM; 0.85% of 360,000 active; AID 602438, 2012;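 active = inhibition or corrected inhibition above about 18%, plus a signal ratio from 0.5 to 1.5, limit read from the data, passing the limit was not always enough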
The depositor's hits bear a star; ? = inconclusive; nt = no result given; ! = a repeat was not active.

SMILES | ARNT-TACC3 inh | PglD DTNB | ERp5 inh | ALR inh | PDI inh | CendR NRP1 mod
Cc1ccc(S(=O)(=O)Nc2ccc3c(c2)C(=O)N([C@@H](C)CO)C[C@H](C)[C@H](CN(C)S(=O)(=O)c2c(C)noc2C)OCCCC[C@@H](C)O3)cc1 | -1 | 38 | 4 | nt | nt | nt
CC(C)c1cc(C(N)=O)c(NC(=O)C2CCC2)s1 | -9 | nt | -4 | 97* | 0 | 4
O=C(COc1cccc2cccnc12)N/N=C/c1ccccc1O | 7 | nt | 3 | nt | 6 | 0
COc1ccc2c3c([nH]c2c1)[C@H](CO)N(Cc1ccccc1)CC31CN(C(=O)Nc2cccc(F)c2)C1 | nt | nt | -4 | nt | nt | nt
CN(C)c1ccc(-n2cc3c(=O)n(C)c(=O)n(C)c3c2)cc1 | 3 | -9 | nt | 99* | 7 | 11
CN(C)c1cccc(C(=O)NCc2ccccc2)c1 | 2 | 1 | -3 | 96* | 6 | 8
CCCC(=O)Nc1ccc(C(=O)NNC(=S)NC(=O)c2cccs2)cc1 | 6 | 5 | nt | 14 | 7 | -3
COc1ccc(-c2cc(C(F)(F)F)c3c(=O)n(-c4ccccc4)[nH]c3n2)cc1 | 3 | 4 | nt | 99* | 3 | 1
O=C(O)/C=C/C(=O)c1c(-c2ccccc2)[nH]c2ccccc12 | -4 | 5 | 1 | 98* | 3 | -16
O=S(=O)(c1ccc(Br)cc1)N1CCN=C1SCc1cccnc1 | 0 | nt | -1 | ? | -2 | 4
CCCc1[nH]c2ccc(C#N)cc2c1CCC | -3 | -4 | 4 | 97* | -13 | -2
O=C(O)c1cc(-c2ccco2)nc2ccc(Br)cc12 | 1 | 4 | nt | 98* | -1 | -141
COc1ccc2[nH]c(C(=O)O)c(NS(=O)(=O)c3ccc(C)c(C)c3)c2c1 | 12 | -4 | -1 | 97* | -2 | -1
C[C@H](CO)N1C[C@H](C)[C@H](CN(C)S(=O)(=O)c2ccccc2)OCCCC[C@H](C)Oc2ccc(NC(=O)Nc3ccccc3)cc2C1=O | -10 | 3 | -5 | nt | nt | nt
CN(C)CCOC(=O)C1(c2ccccc2)CCOCC1 | 0 | -2 | nt | -1 | -6 | 24*!
CC(C)(C)[S@](=O)N1Cc2cc(C(=O)NCc3ccncc3)nc(-c3cccc(-c4ccc(C#N)cc4)c3)c2[C@@H]1CCO | 13 | -2 | -6 | nt | nt | nt
O=C(C[C@@H]1C[C@H]2c3cc(NC(=O)CC4CC4)ccc3O[C@H]2[C@@H](CO)O1)NCc1ccc(-c2ccccc2)cc1 | 0 | -2 | 59* | nt | nt | nt
COCCCNC(=O)[C@@]1(Cc2ccccc2N=[N+]=[N-])N=C(c2ccc(OCCCO)cc2)O[C@H]1c1ccccc1N=[N+]=[N-] | 7 | -5 | -3 | nt | nt | nt
C[C@H]1CN([C@@H](C)CO)C(=O)c2cc(NS(=O)(=O)c3ccc(F)cc3)ccc2O[C@@H]1CN(C)Cc1ccc(Oc2ccccc2)cc1 | -2 | 0 | -14 | nt | nt | nt
COCCn1c(SCC(=O)Nc2ccc3[nH]c(=O)[nH]c3c2)nc2ccccc21 | -6 | 7 | 2 | 91* | 10 | -1
CN(NC(=O)Nc1ccc(Cl)cc1)c1c(Cl)c(Cl)nn1C | -13 | -6 | -1 | 0 | 17 | 20*
CC1CCC/C(=N\NC(=O)c2ccncc2)C1 (stereo unspecified) | 19 | -3 | 2 | 18 | -3 | 30*
COc1ccc(NC(=O)Nc2ccc3c(c2)C(=O)N([C@@H](C)CO)C[C@H](C)[C@H](CN(C)C)OCCCC[C@H](C)O3)cc1 | 9 | -2 | 0 | nt | nt | nt
C#CCOCCOCCOCCNc1nc(N2CCN(C(=O)[C@H](CCCCN)n3cc(CN)nn3)CC2)nc(N2CCN(C(=O)[C@H](CCC(=O)O)n3cc([C@@H](N)CCCCN)nn3)CC2)n1 | 19 | 5 | 1 | -1 | -4 | 0
Cc1ccccc1Nc1c(-c2ccc(N3CCOCC3)cc2)nc2cnccn12 | -8 | -2 | 3 | nt | 5 | 12
SMILES | ARNT-TACC3 inh | PglD DTNB | ERp5 inh | ALR inh | PDI inh | CendR NRP1 mod
CN(Cc1ccon1)C(=O)c1ccc2nc(Cc3cccc(Cl)c3)oc2c1 | 35 | 1 | nt | -1 | -3 | -10
CCOc1ccc(/C=C/C(=O)N(CC)CC(=O)Nc2c(F)cccc2F)cc1OC | nt | -1 | 5 | nt | 11 | 22*
C[C@@H]1CN([C@H](C)CO)C(=O)c2cc(NC(=O)Cc3ccccc3)ccc2O[C@H]1CN(C)Cc1ccc(Cl)c(Cl)c1 | 1 | 2 | 10 | nt | nt | nt
Cc1cccc(OCCCC(=O)Nc2ccc(Br)cc2)c1 | -2 | 4 | nt | -4 | -7 | -1
CCCS(=O)(=O)N1CCC(C(=O)NCCCN(CC)c2cccc(C)c2)CC1 | -5 | nt | nt | 16 | 0 | -7
CN(c1nnc(N)s1)C1CCCCC1 | 2 | -4 | -2 | 99* | nt | -12
Cc1cc(N/N=C/c2ccc(O)cc2O)c2ccccc2n1 | 6 | -1 | 3 | 97* | 0 | 15
Cc1cc(C)nc(Sc2c(C)n[nH]c2C)n1 | -5 | 0 | 0 | 3 | -16 | 8
Cc1ccccc1OCC1Cc2c(nc(N)c(C#N)c2N)O1 (stereo unspecified) | -7 | 7 | nt | -4 | 4 | 53*
CS(=O)(=O)c1nc(-c2cccs2)cc(C(F)(F)F)n1 | nt | nt | nt | 99* | nt | nt
CN1C(=O)c2cc(NC(=O)C3CC3)ccc2OC[C@@H]2O[C@@H](CC(=O)O)CC[C@H]21 | nt | nt | 0 | nt | nt | nt
COc1cc(/C=C/C(C)=NNc2ccccc2)ccc1O | 4 | -2 | 1 | nt | 1 | 9
COc1cc(NC(=O)COC(=O)CSc2ccccc2F)c(C)cc1[N+](=O)[O-] | -9 | nt | -5 | -17 | 8 | -10
CCN1/C(=C2/OC(=S)N(C)C2=O)Sc2ccccc21 | -12 | -1 | nt | nt | 2 | 3
CCOC(=O)N1CCC(NC(=O)CSCc2nc(-c3ccc(OCC)cc3)oc2C)CC1 | 2 | nt | 8 | 99* | -2 | 13
Cc1ccc(-c2csc(NCCc3nc4cc(Cl)c(Cl)cc4n3CCCO)n2)cc1 | 4 | 6 | 1 | 31 | -5 | 2
